# Assay results from PubChem BioAssay (EPA / NIEHS).
# Inconclusive results are not listed. Active and inactive are the calls of the source. How the source made its calls, unless noted: active means hit-call score of the fitted dose curve at least 0.9, where 1 is the maximum; inconclusive means response in the unintended direction; inactive means score below 0.9.
# Tests used:
# [1] = STM_H9_OrnCyssISnorm_ratio: Stemina devTOX quickPredict H9 human embryonic stem cell (hESC)-based Assay for Ornithine (ORN):Cystine (CYSS) Ratio (AID 2283714)
# Procedure, shortened: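 UPLC-HRMS of spent media: ORN/CYSS ratio of internal-standard-normalized percentages, DMSO (0.1%) baseline. Pluripotent H9 hESCs, 72h exposure, daily re-dosing with fresh media; last 24h media collected.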
# [2] = Tanguay_ZF_120hpf_ActivityScore_legacy: (Legacy) Oregon State University Tanguay Lab 120 Hour Post-fertilization zebrafish Assay Score for Activity (AID 2283742);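 on AC50: dechorionated Tropical 5D wild-type zebrafish embryos held singly per well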
# Procedure, shortened: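 Dechorionated 5D embryos, one per well, static exposure 6–120 hpf, 28C, sealed and dark; final DMSO 0.64% (vol/vol). Brightfield binary scoring of mortality plus 18 endpoints; gain-of-signal fit versus DMSO baseline.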
# [3] = ACEA_AR_agonist_AUC_viability: ACEA Biosciences xCELLigence Real-Time Cell Analysis on Androgen Receptor Agonism for Viability (AID 2283775);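 on AC50: viability read 80 hours after compound addition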
# Procedure, shortened: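 22Rv1 cells; impedance growth kinetics; 8-pt 1:4 dilutions from 100 uM top final, ≤0.5% DMSO; n = 2; 80 h read; AUC viability, loss-of-signal vs DMSO.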
# [4] = ACEA_AR_antagonist_AUC_viability: ACEA Biosciences xCELLigence Real-Time Cell Analysis on Androgen Receptor Antagonism for Viability (AID 2283776);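 further: 22Rv1 human prostate cancer cells growing on impedance electrode plates; area under impedance growth curve at 80 h after dosing as viability; hits lower the growth signal relative to DMSO meaning cytotoxicity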
# Procedure, shortened: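 Viability endpoint from label-free cell-index monitoring: 22Rv1 cultures treated with an eight-point 1:4 dilution series starting at 100 uM final, AUC at 80 h fitted against DMSO.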
# [5] = CEETOX_H295R_MTT_cell_viability: Viability Assessment in the CeeTox HT-H295R MTT Assay (AID 2283718; active means hit-call score of the fitted dose curve at least 0.9, where 1 is the maximum; inactive means score below 0.9;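 on AC50: curve fitted both ways so AC50 may mark viability loss or gain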)
# Procedure, shortened: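 Human H295R adrenal cells, prestimulated 48 h with 10 uM forskolin, were exposed 48 h to chemicals in 0.1% DMSO. Viability was measured in the same wells by MTT (0.5 mg/ml, 4 h, 37 C), absorbance 570/650 nm, as percent of controls.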
# [6] = tested on: chicken Androgen Receptor (AR), gene 422165; assay: ATG_chAR_XSP1: Attagene TRANS-FACTORIAL Multi-Species (XSP1) HepG2 Assay for chicken Androgen Receptor (AR) (AID 2283768)
# Procedure, shortened: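 Reporter mRNA read by RT-PCR with fluorescent labelling and capillary electrophoresis 24 h after chemical dosing of transiently transfected HepG2 cells. Chicken AR-Gal4 chimera, partially stimulated with 3 nM 6-alpha-fluorotestosterone; activity fitted upward relative to DMSO.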
# [7] = tested on: zebrafish Androgen Receptor (AR), gene 100005148; assay: ATG_zfAR_XSP1: Attagene TRANS-FACTORIAL Multi-Species (XSP1) HepG2 Assay for zebrafish Androgen Receptor (AR) (AID 2283771)
# Procedure, shortened: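 Gain-of-signal versus DMSO was measured as reporter transcripts quantified by RT-PCR, fluorescent labelling and capillary electrophoresis after 24 h chemical exposure. The cells were HepG2 expressing a chimeric zebrafish AR-GAL4, co-stimulated with 3 nM 6-alpha-fluorotestosterone.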
# [8] = biological target: zebrafish Estrogen Receptor (ESR1), esr1 (gene 259252) (UniProt P57717); assay: ATG_zfER1_XSP1: Attagene TRANS-FACTORIAL Multi-Species (XSP1) HepG2 Assay for zebrafish Estrogen Receptor (ESR1) (AID 2283772)
# zebrafish Estrogen Receptor (ESR1), esr1 (gene 259252), sequence (P57717 whole entry, looked up, the tested form may be a part): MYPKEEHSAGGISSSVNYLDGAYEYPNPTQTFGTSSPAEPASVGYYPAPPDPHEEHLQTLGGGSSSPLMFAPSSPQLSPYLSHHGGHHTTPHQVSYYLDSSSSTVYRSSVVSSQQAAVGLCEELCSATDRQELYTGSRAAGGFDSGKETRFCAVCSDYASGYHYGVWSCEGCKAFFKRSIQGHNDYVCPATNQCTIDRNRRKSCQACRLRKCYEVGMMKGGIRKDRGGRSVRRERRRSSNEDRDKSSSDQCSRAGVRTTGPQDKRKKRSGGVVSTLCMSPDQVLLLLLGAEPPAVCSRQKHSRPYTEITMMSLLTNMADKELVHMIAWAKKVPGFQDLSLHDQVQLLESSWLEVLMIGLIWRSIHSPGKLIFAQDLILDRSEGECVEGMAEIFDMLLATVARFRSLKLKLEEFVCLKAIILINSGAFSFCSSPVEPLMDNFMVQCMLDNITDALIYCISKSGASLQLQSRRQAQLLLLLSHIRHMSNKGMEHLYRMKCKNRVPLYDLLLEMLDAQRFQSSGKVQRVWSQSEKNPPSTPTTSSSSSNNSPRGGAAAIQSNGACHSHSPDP
# Procedure, shortened: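 HepG2 cells transiently transfected with a GAL4-UAS reporter and chimeric zebrafish ER-Gal4, dosed 24 h with 3 nM 6-alpha-fluorotestosterone present. Reporter mRNA measured by RT-PCR and capillary electrophoresis; gain of signal versus DMSO.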
# [9] = tested on: zebrafish Estrogen Receptor (ESR2B), gene 317733; assay: ATG_zfER2b_XSP1: Attagene TRANS-FACTORIAL Multi-Species (XSP1) HepG2 Assay for zebrafish Estrogen Receptor (ESR2B) (AID 2283773)
# Procedure, shortened: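 Multiplexed TRANS format in transfected HepG2 liver cells, chimeric NR-Gal4 from zebrafish ESR2B. 24 h dosing; medium contains 3 nM 6-alpha-fluorotestosterone. mRNA induction by RT-PCR/CE, positive direction vs DMSO.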
# [10] = tested on: frog Estrogen Receptor (ESR2), gene 100174814; assay: ATG_frER2_XSP1: Attagene TRANS-FACTORIAL Multi-Species (XSP1) HepG2 Assay for frog Estrogen Receptor (ESR2) (AID 2283774)
# Procedure, shortened: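 HepG2, transient MRTU transfection (GAL4-UAS reporters, exogenous NR-Gal4 chimeras); 24 h compound exposure; 3 nM 6α-fluorotestosterone co-added; total RNA → RT-PCR → 6-FAM primer extension → HpaI → CE. Positive direction vs DMSO.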
# [11] = tested on: frog Estrogen Receptor (ESR1), gene 398734; assay: ATG_frER1_XSP1: Attagene TRANS-FACTORIAL Multi-Species (XSP1) HepG2 Assay for frog Estrogen Receptor (ESR1) (AID 2283777)
# Procedure, shortened: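 Transient MRTU transfection, HepG2 (human liver); 24 h dosing, 3 nM 6α-fluorotestosterone co-added; RNA → RT-PCR → 6-FAM labeling → CE; upward activity vs DMSO.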
# [12] = tested on: zebrafish Estrogen Receptor (ESR2A), gene 317734; assay: ATG_zfER2a_XSP1: Attagene TRANS-FACTORIAL Multi-Species (XSP1) HepG2 Assay for zebrafish Estrogen Receptor (ESR2A) (AID 2283778)
# Procedure, shortened: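 Transient transfection of HepG2 (human liver) with MRTU constructs; chemical dosing for 24 h; medium contained 3 nM 6-alpha-fluorotestosterone to partly stimulate AR. RT-PCR/CE fluorescence of reporter transcripts; positive direction vs DMSO.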
# [13] = biological target: chicken Estrogen Receptor (ESR1), ESR1 (gene 396099) (UniProt P06212); assay: ATG_chERa_XSP1: Attagene TRANS-FACTORIAL Multi-Species (XSP1) HepG2 Assay for chicken Estrogen Receptor (ESR1) (AID 2283779)
# chicken Estrogen Receptor (ESR1), ESR1 (gene 396099), sequence (P06212 whole entry, looked up, the tested form may be a part): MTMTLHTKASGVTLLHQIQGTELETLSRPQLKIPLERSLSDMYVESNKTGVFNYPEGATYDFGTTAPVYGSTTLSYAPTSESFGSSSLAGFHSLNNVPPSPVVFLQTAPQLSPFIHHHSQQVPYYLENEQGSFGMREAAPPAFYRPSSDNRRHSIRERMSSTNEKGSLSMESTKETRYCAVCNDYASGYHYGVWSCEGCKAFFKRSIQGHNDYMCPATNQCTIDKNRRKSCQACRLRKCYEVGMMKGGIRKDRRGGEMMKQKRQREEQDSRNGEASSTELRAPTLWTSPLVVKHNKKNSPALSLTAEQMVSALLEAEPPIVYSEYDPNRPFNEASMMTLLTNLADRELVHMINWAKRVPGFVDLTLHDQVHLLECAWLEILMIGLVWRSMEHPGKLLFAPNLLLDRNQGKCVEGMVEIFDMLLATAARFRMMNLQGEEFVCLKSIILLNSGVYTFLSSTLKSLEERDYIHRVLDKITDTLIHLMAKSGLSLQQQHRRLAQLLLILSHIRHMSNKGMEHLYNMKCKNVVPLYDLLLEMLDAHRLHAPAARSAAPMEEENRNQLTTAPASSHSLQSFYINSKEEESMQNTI
# Procedure, shortened: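 Read-out: fluorescent reporter mRNA fragments resolved by capillary electrophoresis after RT-PCR and HpaI digestion. Transfected HepG2 cells carried chimeric NR-Gal4 constructs, were dosed 24 h with 3 nM 6-alpha-fluorotestosterone added, and activity was fitted upward relative to DMSO.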
structure (smiles),measurement,setting,value
c1ccc2c(c1)ccc1ccccc12,AC50,[1],78.7 µM (active)
same,outcome,[2],inactive
same,AC50,[3],50 µM (active)
same,AC50,[4],50 µM (active)
COC(=O)CCCCC(=O)OC,outcome,[5],inactive
same,outcome,[2],inactive
same,outcome,[3],inactive
same,outcome,[4],inactive
CC[C@H](c1ccc(O)cc1)[C@@H](CC)c1ccc(O)cc1,outcome,[2],inactive
same,outcome,[6],inactive
same,outcome,[7],inactive
same,AC50,[8],0.000114 µM (active)
same,AC50,[9],0.0657 nM (active)
same,AC50,[10],0.000101 µM (active)
same,AC50,[3],10.7 µM (active)
same,AC50,[4],10.1 µM (active)
same,AC50,[11],0.0764 nM (active)
same,AC50,[12],0.0552 nM (active)
same,AC50,[13],0.0207 nM (active)
CC1=C(/C=C/C(C)=C/C=C/C(C)=C/C(=O)O)C(C)(C)CCC1,AC50,[1],0.00532 µM (active)
same,AC50,[5],1.21 µM (active)
same,AC50,[2],0.34 µM (active)
same,AC50,[4],78.6 µM (active)
CC#C[C@]1(O)CC[C@H]2[C@@H]3CCC4=CC(=O)CCC4=C3[C@@H](c3ccc(N(C)C)cc3)C[C@@]21C,AC50,[5],13.4 µM (active)
same,AC50,[2],27.9 µM (active)
same,AC50,[3],28.1 µM (active)
same,AC50,[4],25.2 µM (active)
CC(C)(C)c1cccc(C(C)(C)C)c1O,outcome,[2],inactive
same,outcome,[3],inactive
same,outcome,[4],inactive
COCC(C)OCC(C)O (centres undefined),outcome,[2],inactive
same,outcome,[3],inactive
COc1cc(CCC(=O)CC(=O)CCc2ccc(O)c(OC)c2)ccc1O,AC50,[3],68.5 µM (active)
same,AC50,[4],61.8 µM (active)
C=C(C)C(=O)OCCC(F)(F)C(F)(F)C(F)(F)C(F)(F)C(F)(F)C(F)(F)F,outcome,[2],inactive
same,outcome,[3],inactive
same,outcome,[4],inactive
COCC(C)O (centres undefined),outcome,[2],inactive
same,outcome,[3],inactive
same,outcome,[4],inactive
CCCCCCCCCCCCN1CCCC1=O,AC50,[2],45.8 µM (active)
same,AC50,[3],50 µM (active)
same,AC50,[4],75.5 µM (active)
Oc1cc2ccccc2c2ccccc12,AC50,[2],31.4 µM (active)
same,AC50,[3],18.1 µM (active)
same,AC50,[4],10.7 µM (active)
OCCC(F)(F)C(F)(F)C(F)(F)C(F)(F)C(F)(F)C(F)(F)C(F)(F)C(F)(F)F,outcome,[2],inactive
same,outcome,[3],inactive
same,outcome,[4],inactive
CC(O)CO (centres undefined),outcome,[2],inactive
same,outcome,[3],inactive
same,AC50,[4],11.9 µM (active)
CC(C)(C)CC(C)(C)c1ccc(O)c(-n2nc3ccccc3n2)c1,outcome,[2],inactive
same,AC50,[3],90.1 µM (active)
same,AC50,[4],82.8 µM (active)
O=C1OC2(c3ccccc31)c1cc(Br)c(O)c(Br)c1Oc1c2cc(Br)c(O)c1Br,outcome,[3],inactive
CC(=O)NC1(c2cccc(F)c2)CCN(CC[C@@]2(c3ccc(Cl)c(Cl)c3)CN(c3ccccc3)C(=O)CO2)CC1,outcome,[2],inactive
same,AC50,[3],41.5 µM (active)
same,AC50,[4],41.5 µM (active)
CC(=O)CC(C)(C)O,outcome,[2],inactive
same,outcome,[3],inactive
same,outcome,[4],inactive
CC[C@H](C)[C@@H](C(=O)O)n1sc2ccccc2c1=O,outcome,[2],inactive
same,outcome,[4],inactive
CCCCCCCC(=O)O,outcome,[2],inactive
same,outcome,[3],inactive
same,outcome,[4],inactive
CC(C)CCCCCCOC(=O)CCCCC(=O)OCCCCCCC(C)C,outcome,[2],inactive
same,outcome,[3],inactive
same,outcome,[4],inactive
O=C(/C=C/c1ccc(O)cc1)CC(=O)/C=C/c1ccc(O)cc1,AC50,[3],62.8 µM (active)
same,AC50,[4],28.4 µM (active)
CCCCCCCCCCCCCC[N+](C)(C)C,AC50,[3],4.73 µM (active)
same,AC50,[4],6.52 µM (active)
OC1CCC(C2CCCCC2)CC1 (centres undefined),outcome,[2],inactive
same,AC50,[3],81.3 µM (active)
same,AC50,[4],50 µM (active)
Cc1oc(-c2ccccc2)nc1CCOc1ccc(C[C@H](Nc2ccccc2C(=O)c2ccccc2)C(=O)O)cc1,AC50,[2],33.2 µM (active)
same,AC50,[3],14 µM (active)
same,AC50,[4],14.4 µM (active)
same,outcome,[11],inactive
same,outcome,[13],inactive
Cc1cc(C)c(O)c(C)c1,outcome,[2],inactive
same,outcome,[3],inactive
same,outcome,[4],inactive
CCCCCCCCOC(=O)CCCCCCCCC(=O)OCCCCCCCC,outcome,[2],inactive
same,outcome,[3],inactive
same,outcome,[4],inactive
CCCCCCC(=O)O,outcome,[2],inactive
same,outcome,[4],inactive
NC(=O)N1C(=O)C(C(=O)c2cc(Cl)cs2)c2cc(F)c(Cl)cc21 (centres undefined),AC50,[2],2.88 µM (active)
same,outcome,[3],inactive
same,outcome,[4],inactive
CCOC(=O)CC(O)(CC(=O)OCC)C(=O)OCC,outcome,[2],inactive
same,outcome,[3],inactive
same,outcome,[4],inactive
CCCCC(CC)COC(=O)CCCCC(=O)OCc1ccccc1 (centres undefined),outcome,[2],inactive
same,outcome,[3],inactive
same,outcome,[4],inactive
CCCCOCCO,outcome,[2],inactive
same,outcome,[3],inactive
same,outcome,[4],inactive
ClC1=C(Cl)C(Cl)(Cl)C(Cl)=C1Cl,outcome,[2],inactive
same,AC50,[3],74.8 µM (active)
same,AC50,[4],68 µM (active)
OC1CCCCC1,outcome,[2],inactive
same,outcome,[3],inactive
same,outcome,[4],inactive
CC(O)C(=O)O (centres undefined),outcome,[3],inactive
Cc1ccc(S(=O)(=O)O)c(C)c1,outcome,[3],inactive
same,outcome,[4],inactive
N#C[C@@H]1CC(F)(F)CN1C(=O)CNC1CC2CCC(C1)N2c1ncccn1 (some centres undefined),outcome,[2],inactive
same,outcome,[4],inactive
CCCCC(CC)COC(=O)CCCCC(=O)OCC(CC)CCCC (centres undefined),outcome,[2],inactive
same,outcome,[3],inactive
same,outcome,[4],inactive
CC(C)(C)c1ccc(O)c(C(C)(C)C)c1,AC50,[2],0.00448 µM (active)
same,AC50,[3],17.4 µM (active)
same,AC50,[4],21 µM (active)
